This note sets out measurements from PubChem BioAssay (Tox21).

Test [1] in a line: qHTS assay to identify small molecule antagonists of the estrogen receptor alpha (ER-alpha) signaling pathway using the BG1 cell line in the presence of 0.1 nM 17-beta-estradiol - cell viability counter screen (AID 1259241). Note: nearly all actives have a fitted effect of over 40% in size. Note: potency is the fitted concentration of half-maximal effect. In a few lines:
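The cell line endogenously expresses full-length ER-alpha and carries four EREs driving luciferase. Cells are cultured 5 days hormone-free, treated 22 hr with compounds and 0.1 nM estradiol, then viability is read by fluorescence.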
(Quantitative high-throughput screening tests each substance at several concentrations.)

Test [2] in a line: qHTS assay to identify small molecule antagonists of the androgen receptor (AR) signaling pathway using the MDA cell line in the presence of 0.5 nM R1881 - cell viability counter screen (AID 1259242). Note: nearly all actives have a fitted effect of over 45% in size. In a few lines:
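Live-cell protease fluorescence, CellTiter-Fluor, 30 min at 37C. Cells: MDA-kb2, 3,000/well, preincubated 5 hr. Compounds plus 0.5 nM R1881 final, 16 hr, 37C, 0% CO2.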

The nature of test [3]: qHTS assay to identify small molecule HDAC inhibitors (AID 1259364).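 Note: wild-type HCT-116 cells with endogenous class I/II HDAC activity; top concentration of the series differs between compounds; nearly all actives have a fitted effect of over 45% in size.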 In a few lines:
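HCT-116 (wild type), 1,500 cells/well, overnight; compound 2 hr 37C 5% CO2; HDAC-Glo I/II reagent 30 min RT; luminescence readout.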

Test [4] is described as follows: qHTS assay to identify small molecule HDAC inhibitors - cell viability counter screen (AID 1259365). Note: series mostly up to about 92 µM; nearly all actives have a fitted effect of over 50% in size. In a few lines:
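Viability readout: CellTiter-Glo luminescence. Wild-type HCT-116 cells, 2hr compound treatment following overnight attachment at 37 C.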

Test [5] is described as follows: qHTS assay to identify small molecule agonists of the sonic hedgehog signaling (Shh) pathway (AID 1259368; calls by dose curve;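 note: NIH/3T3-derived 3T3Gli1-Luc cells carrying a stable Gli1-driven firefly luciferase reporter; series mostly up to about 92 µM; nearly all actives have a fitted effect of over 15% in size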). In a few lines:
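Read-out: firefly luciferase luminescence from a Gli1 response element reporter stably integrated in NIH/3T3-derived 3T3Gli1-Luc cells, measured 30 min at room temperature after reagent addition. Compound exposure lasted 24 hr at 37 C, 5% CO2.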

Test [6] concerns the target Androgen receptor (Homo sapiens) (UniProt P10275). Kind of test: qHTS assay to identify small molecule antagonists of the androgen receptor (AR) signaling pathway using the MDA cell line in the presence of 0.5 nM R1881 (AID 1259243). Note: nearly all actives have a fitted effect of over 50% in size. Note: potency is the fitted concentration of half-maximal effect. In a few lines:
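MDA-kb2, MMTV-luc (AR/GR elements); 3,000 cells/well; cpd + 0.5 nM R1881 final; 16 hr 37C, 0% CO2; ONE-Glo 30 min RT; luminescence.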

Test [7] has as its target Estrogen receptor (Homo sapiens) (UniProt P03372). Kind of test: qHTS assay to identify small molecule antagonists of the estrogen receptor alpha (ER-alpha) signaling pathway using the BG1 cell line in the presence of 0.1 nM 17-beta-estradiol (AID 1259244). Note: nearly all actives have a fitted effect of over 50% in size. In a few lines: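 Luminescence after ONE-Glo (30 min, room temperature) measured ERE-luciferase activity in VM7Luc4E2 cells treated 22 h with compound and 0.1 nM final 17beta-estradiol as stimulator.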

Test [8] in a line: qHTS assay to identify small molecule phospholipidosis (PLD) inducers (AID 1259344; active = well fitted curve in the direction sought with a large enough effect; an effect the other way counts as inactive or inconclusive; note: potency is the fitted concentration of half-maximal effect). In a few lines:
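After 4 h attachment on collagen I, HepG2 cells were dosed with compound alongside LipidTOX Red, kept 24 h at 37 C, fixed, and imaged for lamellar phospholipid pits.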

Test [9] is described as follows: qHTS assay to identify small molecule agonists of the sonic hedgehog signaling (Shh) pathway - cell viability counter screen (AID 1259366). Note: nearly all actives have a fitted effect of over 50% in size. Note: potency is the fitted concentration of half-maximal effect. In a few lines:
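Viability measured fluorometrically (CellTiter-Fluor, 1hr, 37C) in 3T3 Gli1-Luc reporter cells after 23hr compound exposure within a 24hr incubation at 37C/5% CO2.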

The nature of test [10]: qHTS assay to identify small molecule antagonists of the sonic hedgehog signaling (Shh) pathway - cell viability counter screen (AID 1259367). Note: nearly all actives have a fitted effect of over 55% in size. Note: potency is the fitted concentration of half-maximal effect. In a few lines: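 Conditioned medium drove Shh signaling in 3T3 Gli1-Luc cells exposed to compounds at 37C and 5% CO2. Viability was determined from CellTiter-Fluor fluorescence, with reagent incubated 1 hr after 23 hr of treatment.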

A number with no mark means an inactive call. Records with an inconclusive call do not appear. The source made the active and inactive calls. Unless noted, calls come from the whole dose curve; as a rule, active = well fitted curve in the direction sought with a large enough effect in the repeat runs; inconclusive = weak or mixed curves; inactive = no such curve, though single readings can be large; an effect the other way counts as inactive or inconclusive.
% is set by controls: 0 for no effect and ±100 for the full control effect.

Androgen receptor (Homo sapiens), sequence (P10275 whole entry, looked up): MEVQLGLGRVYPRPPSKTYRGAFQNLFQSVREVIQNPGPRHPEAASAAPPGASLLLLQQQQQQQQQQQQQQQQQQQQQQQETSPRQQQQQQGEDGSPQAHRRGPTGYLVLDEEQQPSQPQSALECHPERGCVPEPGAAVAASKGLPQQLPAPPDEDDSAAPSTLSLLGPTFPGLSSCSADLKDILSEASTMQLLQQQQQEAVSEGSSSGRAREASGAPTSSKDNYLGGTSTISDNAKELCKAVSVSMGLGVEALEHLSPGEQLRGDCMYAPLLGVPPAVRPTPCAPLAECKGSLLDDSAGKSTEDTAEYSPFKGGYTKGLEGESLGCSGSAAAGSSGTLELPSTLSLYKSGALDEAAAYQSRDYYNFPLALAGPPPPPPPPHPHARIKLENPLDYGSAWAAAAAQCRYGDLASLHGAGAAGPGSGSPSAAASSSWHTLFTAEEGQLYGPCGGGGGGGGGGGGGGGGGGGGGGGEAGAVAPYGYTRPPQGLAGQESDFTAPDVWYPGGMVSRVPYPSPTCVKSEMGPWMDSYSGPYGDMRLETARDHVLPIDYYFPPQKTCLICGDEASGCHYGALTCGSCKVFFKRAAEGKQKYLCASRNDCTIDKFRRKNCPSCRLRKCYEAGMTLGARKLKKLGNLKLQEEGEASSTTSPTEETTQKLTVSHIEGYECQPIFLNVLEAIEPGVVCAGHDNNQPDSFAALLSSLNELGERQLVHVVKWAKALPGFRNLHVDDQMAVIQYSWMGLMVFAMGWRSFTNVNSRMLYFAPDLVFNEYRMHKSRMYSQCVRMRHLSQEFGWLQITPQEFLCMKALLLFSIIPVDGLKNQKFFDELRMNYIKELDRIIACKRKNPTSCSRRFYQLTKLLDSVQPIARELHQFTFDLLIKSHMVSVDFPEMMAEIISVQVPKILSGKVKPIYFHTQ
Estrogen receptor (Homo sapiens), sequence (P03372 whole entry, looked up): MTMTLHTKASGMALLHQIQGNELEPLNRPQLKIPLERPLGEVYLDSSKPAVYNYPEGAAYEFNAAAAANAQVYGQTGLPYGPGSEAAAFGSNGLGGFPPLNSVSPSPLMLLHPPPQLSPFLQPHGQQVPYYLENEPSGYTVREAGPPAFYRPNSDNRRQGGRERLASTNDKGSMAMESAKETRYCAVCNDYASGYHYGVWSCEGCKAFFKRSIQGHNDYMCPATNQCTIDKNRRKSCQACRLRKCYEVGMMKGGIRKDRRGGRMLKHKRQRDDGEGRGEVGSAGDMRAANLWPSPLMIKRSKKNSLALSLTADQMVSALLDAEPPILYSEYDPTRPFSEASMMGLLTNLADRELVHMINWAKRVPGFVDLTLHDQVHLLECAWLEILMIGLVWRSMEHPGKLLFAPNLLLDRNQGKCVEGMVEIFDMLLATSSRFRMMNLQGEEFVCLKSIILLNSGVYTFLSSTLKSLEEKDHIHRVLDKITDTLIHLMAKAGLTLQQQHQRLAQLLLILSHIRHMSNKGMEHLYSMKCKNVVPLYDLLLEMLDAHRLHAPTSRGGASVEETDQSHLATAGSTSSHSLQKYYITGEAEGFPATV

As to `CN(C)C(=O)NC1(c2ccccc2)CCN(CC[C@@]2(c3ccc(F)c(F)c3)CN(C(=O)c3ccccc3)CCO2)CC1`, the Potency result in test [1], in test [2], in test [3] and in [4] was “inactive” each time. Besides, the molecule was classed as inactive in test [5].
For the molecule `CN1CCC(=C2c3ccccc3Sc3ccccc32)CC1`, the Potency entry in test [1], in test [7], in [3], in [4], in test [9] and in [10] was “inactive” throughout. The Potency in test [6] is 23.7 µM (active); in [8] it was 10 µM (active). For the same molecule, in test [5], the molecule was classed as inactive.
For `COc1ccc(-c2nc3ccc(C4=NNC(=O)CC4C)cc3[nH]2)cc1` (stereo not drawn), the Potency entry in test [1], in test [6], in test [7], in [8], in test [4] and in [9] was “inactive” throughout. Besides, the molecule was classed as inactive in [5].
For `O=C1CCCCCCCCCCCC(=O)OCCO1`, the Potency entry in test [1], in test [6], in test [7], in test [3], in [4] and in test [9] was “inactive” throughout. For the same molecule, in [10], the Potency result is “inactive”. The result in [5] was inactive.
`O=C(NCC1CN(c2ccc(N3CCOCC3=O)cc2)C(=O)O1)c1ccc(Cl)s1` (stereo not drawn): the Potency result in test [1], in [2], in [4], in test [9] and in test [10] was “inactive” throughout. Besides, the molecule was called inactive in test [5].
Regarding `Cc1cc(C(=O)O)ccc1[N+](=O)[O-]`, the Potency entry in [1], in test [7], in [3], in test [4], in test [9] and in [10] was “inactive” throughout. Also, the molecule was classed as inactive in test [5].
For the molecule `C[C@@H]1C[C@H]2O[C@@]3(O[C@@H]2C(C)(C)O)[C@H](O)[C@@]2(C)[C@@H]4CC[C@H]5C(C)(C)[C@@H](O[C@@H]6OC[C@@H](O)[C@H](O)[C@H]6O)CC[C@@]56C[C@@]46CC[C@]2(C)[C@@H]13`, the Potency result in test [1], in test [6], in [7], in test [3], in [4] and in [9] was “inactive” in each case. Also, in test [10], the Potency result was “inactive”. In [5], the result was inactive.
For the molecule `CC(=O)c1ccc2c(c1)N(CCCN1CCC(CCO)CC1)c1ccccc1S2`, the Potency entry in test [1], in test [7], in test [8], in [3] and in test [4] was “inactive” throughout. The Potency in test [9] was 11.9 µM (active). Also, in test [5], the outcome was inactive.
As for `CN(C)CCCN1c2ccccc2Sc2ccccc21`, the Potency entry in test [1], in test [2], in test [3] and in test [4] was “inactive” in each case. The call in [5] was inactive.
On to `O=[N+]([O-])c1ccc(NCCO)c(OCCO)c1`, for which the Potency in [1] is 54.5 µM (active); in test [9] it was 24.4 µM (active); in [10], 30.7 µM (active). For the same molecule, the Potency entry in [6], in [3] and in [4] was “inactive” throughout. Besides, in [5], the result was inactive.
`CC1=CC[C@H](C(C)C)C=C1`: the Potency result in [1], in test [7], in test [3], in test [4], in [9] and in test [10] was “inactive” in each case. Besides, in test [5], the result was inactive.
For `O=C1c2ccccc2S(=O)(=O)N1CCCCN1CCN(c2ncccn2)CC1`, the Potency result in test [1], in test [7], in test [8], in test [3], in [4] and in test [9] was “inactive” each time. In test [10], the Potency result was “inactive”. For the same molecule, in test [5], the outcome was inactive.
As to `CCO[C@H](Cc1ccc(OCCc2ccc(OS(C)(=O)=O)cc2)cc1)C(=O)O`, the Potency entry in test [1], in test [6], in [7], in test [8], in test [3] and in test [4] was “inactive” in each case. For the same molecule, the Potency result in test [9] and in [10] was “inactive” in each case. Also, in test [5], the outcome was inactive.
With `NS(=O)(=O)c1ccc(N2CCCCS2(=O)=O)cc1`, the Potency result in [1], in test [6], in [7], in test [3], in test [4] and in test [10] was “inactive” in each case. In [5], the molecule was called inactive.
Consider `CN(Cc1ccc(C(C)(C)C)cc1)Cc1cccc2ccccc12`, for which the Potency entry in test [1], in test [7], in test [3], in [4], in test [9] and in [10] was “inactive” each time. In addition, in test [8], the PLD induction is -0.504% [at 7.66 µM]. The call in test [5] was inactive.
Regarding `C/C(=C(\CCOP(=O)(O)O)SC(=O)c1ccccc1)N(C=O)Cc1cnc(C)nc1N`, the activity change, negative = cytotoxicity in [1] was -4.04% [at 8.39 µM]; in test [4] it was 6.82% [at 8.39 µM]. For the same molecule, the activity, negative = inhibition in test [6] is 2.6% [at 8.39 µM]. Also, the activity change, negative = inhibition is 5.19% [at 8.39 µM] in test [7] and -1.49% [at 8.39 µM] in [3]. The Potency entry in test [8] is “inactive”. The viability change, negative = cytotoxic was -1.58% [at 8.39 µM] in [9] and 0.0493% [at 8.39 µM] in [10]. Further, the activity change in [5] was 0.138% [at 8.39 µM].
Regarding `CCOC(=O)C1=C[C@]2(CC)CCCN3CCc4c(n1c1ccccc41)[C@@H]32`, the Potency entry in test [1], in test [7], in test [8], in test [3], in test [4] and in test [9] was “inactive” in each case. The Potency entry in [10] is “inactive”. For the same molecule, the molecule was called inactive in test [5].
As to `CCN(CC)CCNc1ccc(CNC=O)c2sc3ccc(OC)cc3c(=O)c12`, in [1], the Potency was 4.33 µM (active). The Potency entry in test [7], in [3], in test [4], in [9] and in test [10] was “inactive” each time. The molecule was classed as inactive in test [5].
On to `CC(C)Cc1ccc(C(C)C(=O)OCc2ccccn2)cc1` (stereo not drawn), for which the Potency result in [1], in [7], in [3], in [4], in test [9] and in [10] was “inactive” in each case. Further, in [5], the result was inactive.
Regarding `O=C(O)CC(=O)C(=O)O`, the Potency entry in test [1], in [2], in test [4] and in test [9] was “inactive” in each case. For the same molecule, in test [5], the molecule was called inactive.
As for `CC(C)(C)Cl`, the Potency entry in test [1], in test [7], in test [3], in test [4], in test [9] and in test [10] was “inactive” in each case. In addition, in test [5], the molecule was classed as inactive.
Take `CC(=O)OC[C@H]1O[C@@H](n2ncc(=O)[nH]c2=O)[C@H](OC(C)=O)[C@@H]1OC(C)=O`: the Potency result in test [1], in [6], in [7], in [8], in test [3] and in test [10] was “inactive” throughout. Further, the outcome in test [5] was inactive.
